Source: PubChem BioAssay (Tox21)
Results filed as inconclusive are left out. The source made the active and inactive calls. Unless noted, calls follow the shape of the dose curve; as a rule, active = well fitted curve in the direction sought with a large enough effect in the repeat runs; inconclusive = weak or mixed curves; inactive = no such curve, though single readings can be large; an effect the other way counts as inactive or inconclusive.

Assays:
[1] = qHTS assay for small molecule agonists of the p53 signaling pathway (AID 651631; calls by dose curve; also: nearly all actives have a fitted effect of over 15% in size; also: potency is read from the fitted curve at half-maximal effect)
How it was run: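 Readout was fluorescence from the LiveBLAzer FRET substrate, applied for 2 h at room temperature after 16 h compound exposure at 37 °C. Cells were the p53RE-bla HCT-116 line, with beta-lactamase driven by p53 response elements.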

[2] = qHTS assay for small molecules that induce genotoxicity in human embryonic kidney cells expressing luciferase-tagged ATAD5 (AID 651632); also: nearly all actives have a fitted effect of over 15% in size
How it was run: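 Luminescence read-out: after 16 hr compound exposure at 37C, ATAD5-luciferase HEK293T cells received Amplite, 30 min RT, then CCD imaging. A rise in signal marks genotoxic stress.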

[3] = qHTS assay for small molecule agonists of the p53 signaling pathway - cell viability (AID 651633; calls by dose curve; also: series mostly up to about 83 µM; nearly all actives have a fitted effect of over 30% in size)
How it was run: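 Viability counter-read: CellTiter-Glo luminescence (30 min, room temperature) in the same p53RE-bla plates. These plates had been exposed to compounds for 16 h at 37 C.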

[4] = qHTS assay for small molecules that induce genotoxicity in human embryonic kidney cells expressing luciferase-tagged ATAD5 - cell viability (AID 651634; calls by dose curve; also: nearly all actives have a fitted effect of over 25% in size)
How it was run: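 HEK293T ATAD5-luc cells, 2,000/well; compound 15.5 hr, 37C/5% CO2; CellTiter-Fluor 30 min, 37C; fluorescence read.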

[5] = qHTS assay to test for compound auto fluorescence at 590 nm (red) in HepG2 cells (AID 720674)
How it was run: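 Red autofluorescence (Ex/Em 540/590 nm, Rose Bengal sodium equivalents) was measured in HepG2 cells, 2,000 per well in MEM plus 10% FBS, plated overnight at 37 C. Readings were taken 1 hr after adding 23 nL compound or DMSO, at 37 C and 5% CO2.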

[6] = qHTS assay to test for compound auto fluorescence at 535 nm (green) in HepG2 cells (AID 720675)
[7] = qHTS assay to test for compound auto fluorescence at 460 nm (blue) in HEK293 cells (AID 720678)
How it was run: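 Cells were seeded and left to adhere for 4-5 hr at 37C. Compounds were then pin-transferred. After an overnight incubation at 37C under 5% CO2, intrinsic fluorescence at 405/460 nm was measured and referenced to triamterene.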

[8] = qHTS assay to test for compound auto fluorescence at 590 nm (red) in HEK293 cells (AID 720679)
How it was run: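 Each well held 2,000 HEK293 cells in medium containing 10% dialyzed FBS. Following 4-5 hr attachment at 37C, 23 nL test compound or DMSO was added; plates sat overnight, and red fluorescence (540/590nm) was recorded.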

[9] = qHTS assay to test for compound auto fluorescence at 535 nm (green) in HEK293 cells (AID 720680)
[10] = qHTS assay to test for compound auto fluorescence at 535 nm (green) in HEK293 cell free culture (AID 720682)
How it was run: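 Compounds were pin-transferred into cell-free DMEM with 10% FBS, and green fluorescence was read at excitation 485 nm and emission 535 nm. Intensities were expressed as fluorescein-equivalent values.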

[11] = qHTS assay to test for compound auto fluorescence at 590 nm (red) in HEK293 cell free culture (AID 720683)
How it was run: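 Red-channel autofluorescence of compounds in culture medium (DMEM, 10% FBS), no cells, measured at 540/590 nm. Rose Bengal sodium is the reference fluorophore for equivalence.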

[12] = qHTS assay to test for compound auto fluorescence at 590 nm (red) in HepG2 cell free culture (AID 720684)
How it was run: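 Cell-free; medium MEM + 10% FBS; compound or DMSO added by pintool; read Ex 540/Em 590 nm; Rose Bengal sodium as red reference fluorophore.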

[13] = qHTS assay to test for compound auto fluorescence at 460 nm (blue) in HepG2 cell free culture (AID 720685)
How it was run: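 Cell-free plates of MEM plus 10% FBS received 23 nL compound or DMSO vehicle; blue-channel (405/460 nm) intensity scored against triamterene as reference fluorophore.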

[14] = qHTS assay to test for compound auto fluorescence at 535 nm (green) in HepG2 cell free culture (AID 720686)
[15] = qHTS assay to test for compound auto fluorescence at 460 nm (blue) in HepG2 cells (AID 720687)
How it was run: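 Blue-channel autofluorescence (Ex/Em 405/460 nm, triamterene-equivalent) was measured after 1 hr compound exposure at 37 C, 5% CO2. Cells were HepG2, plated overnight at 37 C in MEM plus 10% FBS.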

[16] = target: Glucocorticoid receptor (Homo sapiens) (UniProt P04150); assay: qHTS assay to identify small molecule agonists of the glucocorticoid receptor (GR) signaling pathway (AID 720691; active = well fitted activation curve with a large enough effect in the signal ratio in the repeat runs, not every such curve was filed as active; the % refers to the signal ratio)
How it was run: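 HeLa GR-bla reporter line; cells pre-incubated 4 h, compound in DMSO 18 h at 37 C; LiveBLAzer B/G FRET substrate 2 h RT; fluorescence intensity read-out.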

[17] = qHTS assay for small molecule disruptors of the mitochondrial membrane potential - cell viability (AID 720634; calls by dose curve;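 also: human HepG2 liver cancer cells; series mostly up to about 83 µM; nearly all actives have a fitted effect of over 20% in size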)
How it was run: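 Luminescence from CellTiter-Glo (ATP content) gave viability in HepG2 cells, read in the same wells as the MMP dye assay after 1 hr compound exposure at 37 C.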

[18] = qHTS assay to test for compound auto fluorescence at 460 nm (blue) in HEK293 cell free culture (AID 720681)
How it was run: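 Blue fluorescence (Ex 405/Em 460 nm, triamterene-equivalent) was read immediately after pin transfer of compound or DMSO into medium (DMEM, 10% FBS) without cells.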

[19] = target: Glucocorticoid receptor (Homo sapiens) (UniProt P04150); assay: qHTS assay to identify small molecule antagonists of the glucocorticoid receptor (GR) signaling pathway (AID 720692; active = well fitted inhibition curve with a large enough effect in the signal ratio in the repeat runs, not every such curve was filed as active; the % refers to the signal ratio; also: potency is read from the fitted curve at half-maximal effect)
How it was run: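 Read-out: beta-lactamase FRET substrate fluorescence, 2 h at room temperature, in HeLa cells stably carrying a GRE-driven bla reporter. Compounds were co-incubated with 5 nM dexamethasone agonist (final) for 18 h at 37 C.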

[20] = qHTS assay for small molecule disruptors of the mitochondrial membrane potential (AID 720635); also: potency is read from the fitted curve at half-maximal effect
How it was run: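 Mitochondrial membrane potential tracked with Mito-MPS dye, red aggregates (ex 540/em 590 nm) against green monomers (ex 490/em 535 nm). Compound treatment 1 hr at 37C, dye 30 min in HepG2.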
% is scaled to controls: 0 for no effect and ±100 for the full control effect.

Glucocorticoid receptor (Homo sapiens), sequence (P04150 whole entry, looked up): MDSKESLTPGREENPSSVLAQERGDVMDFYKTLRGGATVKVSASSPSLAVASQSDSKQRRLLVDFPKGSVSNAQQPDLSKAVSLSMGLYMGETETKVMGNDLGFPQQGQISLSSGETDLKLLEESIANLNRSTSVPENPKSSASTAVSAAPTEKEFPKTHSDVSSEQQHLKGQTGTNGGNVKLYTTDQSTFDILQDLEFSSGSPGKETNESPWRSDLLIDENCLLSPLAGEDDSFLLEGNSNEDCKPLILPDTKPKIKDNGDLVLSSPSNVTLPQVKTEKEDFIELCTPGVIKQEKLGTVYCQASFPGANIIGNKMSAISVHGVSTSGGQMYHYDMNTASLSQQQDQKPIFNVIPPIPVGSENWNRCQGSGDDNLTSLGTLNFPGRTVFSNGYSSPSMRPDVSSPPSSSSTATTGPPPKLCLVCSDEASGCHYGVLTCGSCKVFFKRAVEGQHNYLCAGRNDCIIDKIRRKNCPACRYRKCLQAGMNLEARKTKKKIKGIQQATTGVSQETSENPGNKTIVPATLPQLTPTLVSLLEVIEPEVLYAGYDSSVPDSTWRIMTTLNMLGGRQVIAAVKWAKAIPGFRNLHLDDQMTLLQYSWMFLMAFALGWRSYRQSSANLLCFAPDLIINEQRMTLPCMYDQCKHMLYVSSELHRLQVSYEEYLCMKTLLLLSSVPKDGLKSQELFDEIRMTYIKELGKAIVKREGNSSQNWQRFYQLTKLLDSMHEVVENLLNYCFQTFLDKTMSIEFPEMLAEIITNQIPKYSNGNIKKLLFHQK

O=C1C(Cl)C(CCl)CN1c1cccc(C(F)(F)F)c1 (stereo not drawn)
inactive: Potency [1] | Potency [2] | Potency [3] | Potency [4] | outcome [5] | outcome [6] | outcome [7] | outcome [8] | outcome [9] | outcome [10] | outcome [11] | outcome [12] | outcome [13] | outcome [14] | outcome [15] | outcome [16]

C=CC(=O)NCNC(=O)C=C
inactive: Potency [1] | Potency [2] | Potency [3] | Potency [4] | outcome [5] | outcome [6] | outcome [7] | outcome [8] | outcome [9] | outcome [10] | outcome [11] | outcome [12] | outcome [13] | outcome [14] | outcome [15] | outcome [16]

O=C(O)COc1ccc(Cl)cc1
inactive: Potency [1] | Potency [2] | Potency [17] | outcome [5] | outcome [6] | outcome [7] | outcome [8] | outcome [9] | outcome [18] | outcome [10] | outcome [11] | outcome [12] | outcome [13] | outcome [14] | outcome [15] | outcome [16] | Potency [19]

CC(Cl)Cl
inactive: Potency [1] | Potency [3] | Potency [4] | Potency [17] | Potency [20] | outcome [5] | outcome [6] | outcome [7] | outcome [9] | outcome [18] | outcome [10] | outcome [11] | outcome [12] | outcome [13] | outcome [14] | outcome [16]

CO[C@@H]1[C@H](OC(=O)NC(=O)CCl)CC[C@]2(CO2)[C@H]1[C@@]1(C)O[C@@H]1CC=C(C)C
active: Potency [1] 18.8 µM
inactive: Potency [3] | Potency [17] | fluorescence, relative to Rose Bengal [5] -0.229% [at 18.6 µM] | fluorescence, % of fluorescein control [6] -0.0271% [at 18.6 µM] | fluorescence, % of triamterene [7] 0.0741% [at 18.6 µM] | fluorescence, % of fluorescent control [8] 0.143% [at 18.6 µM] | fluorescence, % of fluorescein [9] -0.127% [at 18.6 µM] | fluorescence, % of fluorescent control [18] -0.0636% [at 18.6 µM] | activity change [10] 0.201% [at 18.6 µM] | fluorescence, % of fluorescent control [11] -0.369% [at 18.6 µM] | fluorescence, % of Rose Bengal [12] -0.153% [at 18.6 µM] | fluorescence, % of fluorescent control [13] -0.133% [at 18.6 µM] | fluorescence, % of fluorescein control [14] -0.0091% [at 18.6 µM] | fluorescence, % of fluorescent control [15] 0.154% [at 18.6 µM] | outcome [16]

CC1(C)[C@H](C=C(Cl)Cl)[C@@H]1C(=O)O[C@@H](C#N)c1cccc(Oc2ccccc2)c1
inactive: Potency [1] | Potency [2] | Potency [4] | outcome [5] | outcome [6] | outcome [7] | outcome [8] | outcome [9] | outcome [10] | outcome [11] | outcome [12] | outcome [13] | outcome [14] | outcome [15] | outcome [16]

CC1C(=O)C[C@]2(C(C)C)C[C@H]12 (stereo partly drawn)
inactive: Potency [2] | Potency [3] | Potency [4] | Potency [17] | Potency [20] | outcome [5] | outcome [6] | outcome [7] | outcome [8] | outcome [9] | outcome [18] | outcome [10] | outcome [11] | outcome [12] | outcome [13] | outcome [14] | outcome [15]

CC(c1ccc(O)cc1)(c1ccc(O)cc1)c1ccc(O)cc1
inactive: Potency [2] | Potency [17] | outcome [5] | outcome [6] | outcome [7] | outcome [8] | outcome [9] | outcome [10] | outcome [11] | outcome [12] | outcome [13] | outcome [14] | outcome [15]
active: Potency [1] 6.86 µM | Potency [20] 48.6 µM | Potency [19] 19.5 µM

C=CC(=O)OC
inactive: Potency [1] | Potency [3] | Potency [4] | Potency [17] | outcome [6] | outcome [7] | outcome [8] | outcome [9] | outcome [18] | outcome [10] | outcome [11] | outcome [12] | outcome [13] | outcome [14] | outcome [15]

O=C(NCc1cccnc1)Nc1ccc([N+](=O)[O-])cc1
inactive: Potency [1] | Potency [4] | Potency [17] | outcome [5] | outcome [6] | outcome [7] | outcome [8] | outcome [9] | outcome [10] | outcome [11] | outcome [12] | outcome [13] | outcome [14] | outcome [15]
active: Potency [20] 24.3 µM

CCCCCC[N+](=O)[O-]
inactive: Potency [1] | Potency [3] | Potency [17] | outcome [5] | outcome [6] | outcome [7] | outcome [8] | outcome [9] | outcome [18] | outcome [10] | outcome [11] | outcome [12] | outcome [13] | outcome [14] | outcome [15] | outcome [16] | Potency [19]

CCOC(=O)C(Cl)C(C)=O (stereo not drawn)
inactive: Potency [1] | Potency [2] | Potency [4] | Potency [17] | outcome [6] | outcome [7] | outcome [8] | outcome [9] | outcome [18] | outcome [10] | outcome [11] | outcome [12] | outcome [13] | outcome [14] | outcome [15]

COc1cc(CC(C)N)cc2c1OCO2 (stereo not drawn)
inactive: Potency [1] | Potency [3] | Potency [4] | Potency [17] | outcome [5] | outcome [6] | outcome [7] | outcome [8] | outcome [9] | outcome [18] | outcome [10] | outcome [11] | outcome [12] | outcome [13] | outcome [14] | outcome [16] | Potency [19]
